32 compounds from PubChem BioAssay (NCATS) can be followed below.

Results filed as inconclusive are left out. Values without a mark were called inactive. Activity calls are given as the source filed them. Calls follow the shape of the dose curve; as a rule, active = well fitted inhibition curve with a large enough effect; inconclusive = small, poorly fitted or top-dose-only effect; inactive = flat fitted curve, though single readings scatter.
% is scaled to controls: 0 for no effect and ±100 for the full control effect; potency is read from the fitted curve at half-maximal effect.

The assay deals with Phospholipid hydroperoxide glutathione peroxidase GPX4 (Homo sapiens) (UniProt P36969). Briefly: Primary qHTS Assay for Inhibitors of Recombinant Selenoprotein Glutathione Peroxidase 4 (GPX4) (AID 1845192). Also: nearly all actives have a fitted effect of over 65% in size. To be noted: recombinant GPX4, GR-coupled NADPH fluorescence, 15 min; series mostly up to 50 µM; activity change, negative = inhibition: at the top concentration. A digest of the protocol: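 GR-coupled readout: 100 nM GR, 1 mM GSH, 0.5 mM NADPH; NADPH fluorescence (ex 340/em 450 nm) read at t=0 and after 15 min RT. GPX4 200 nM, preincubated 30 min with compound; substrate 0.5 mM CHP.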
Chain of Phospholipid hydroperoxide glutathione peroxidase GPX4 (Homo sapiens) (P36969 whole entry, looked up): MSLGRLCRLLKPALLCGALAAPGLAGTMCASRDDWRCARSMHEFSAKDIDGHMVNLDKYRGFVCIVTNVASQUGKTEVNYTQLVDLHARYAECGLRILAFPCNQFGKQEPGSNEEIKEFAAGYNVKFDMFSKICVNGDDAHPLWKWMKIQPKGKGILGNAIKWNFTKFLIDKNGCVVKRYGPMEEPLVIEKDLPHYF
For the compound `COC1C2=C(COC2=O)C2(C)CCCC(C)(CO)C2C1OC(=O)c1ccccc1` (configuration not stated), the “outcome” value was “inactive [at 27.8 µM]”.

Take `CC[N+](CC)(CC)CCC(O)(c1ccccc1)C1CCCCC1` (configuration not stated): the “activity change, negative = inhibition” value is 3.96%.

Take `CC(Oc1ccccc1)C(=O)N[C@@H]1C(=O)N2[C@@H]1SC(C)(C)[C@@H]2C(=O)O` (some centres not stated): the “activity change, negative = inhibition” value was -15%.

Consider `Cc1cc(C(=O)NNCc2ccccc2)no1`, for which the “outcome” value was “inactive [at 100 µM]”.

Regarding `CC(C)CC(=O)OC[C@H]1O[C@@](COC(=O)CC(C)C)(O[C@H]2O[C@H](CO)[C@@H](O)[C@H](O)[C@H]2O)[C@@H](OC(=O)CC(C)C)[C@@H]1OC(=O)CC(C)C`, the “activity change, negative = inhibition” value was -4.19% [at 15.3 µM].

Regarding `CC(=O)Oc1c(C)cc(OCC(O)CNC(C)C)c(C)c1C` (configuration not stated), the “outcome” value is “inactive [at 100 µM]”.

For `CCCCCCCCCCCC[n+]1ccc2ccccc2c1`, the “activity change, negative = inhibition” value was -5.18%.

`Cn1c(=O)c2nc(/C=C/c3cccc(Cl)c3)n(C)c2n(C)c1=O`: the “activity change, negative = inhibition” value was -1.71% [at 100 µM].

As to `CCC/C=C/C(=O)O[C@H]1CC(C)(C)CC2[C@]13[C@H](O)O[C@@]21CCC2[C@@]4(C)CC[C@H](O[C@@H]5O[C@H](C(=O)O)[C@@H](O)[C@H](O[C@@H]6O[C@H](CO)[C@H](O)[C@H](O)[C@H]6O[C@@H]6O[C@@H](C)[C@H](O)[C@@H](O)[C@H]6O[C@@H]6OC[C@](O)(CO)[C@H]6O)[C@H]5O[C@@H]5O[C@H](CO)[C@H](O)[C@H](O)[C@H]5O)C(C)(C)C4CC[C@@]2(C)[C@]1(C)C[C@H]3OC(C)=O` (some centres not stated), the activity change, negative = inhibition is -8.75% [at 9.73 µM].

With `Nc1ncnc2c1ncn2[C@@H]1O[C@H](COP(=O)(O)OP(=O)(O)OP(=O)(O)O)[C@@H](O)[C@H]1O`, the activity change, negative = inhibition was 0.0913% [at 0.409 µM].

Turning to `CC[C@@H](C(=O)[C@@H](C)[C@@H](O)[C@H](C)CCc1ccc(C)c(O)c1C(=O)O)[C@H]1O[C@](CC)([C@H]2CC[C@](O)(CC)[C@H](C)O2)C[C@@H]1C`, the Potency is 4.47 µM (active).

For the compound `CC(=O)OCC(=O)[C@@]12OC3(CCCC3)O[C@@H]1C[C@H]1[C@@H]3CCC4=CC(=O)C=C[C@]4(C)[C@@]3(F)[C@@H](O)C[C@@]12C`, the result was inactive.

On to `CC(C)(C)C(=O)OCOC(=O)[C@@H]1N2C(=O)[C@@H](N=CN3CCCCCC3)[C@H]2SC1(C)C`, for which the result was inactive.

For `COc1ccc(C[C@H](N)C(=O)N[C@H]2[C@@H](O)[C@H](n3cnc4c(N(C)C)ncnc43)O[C@@H]2CO)cc1`, the “activity change, negative = inhibition” value was -2.92%.

In the case of `COc1ccc2c3c1O[C@H]1C[C@@H](O)C=C[C@@]31CCN(C)C2`, the Potency entry is “inactive”.

Regarding `C[C@@H]1[C@H](O)[C@@H](C)/C=C/C=C\C=C\C=C\C=C\C=C\C=C\[C@H](O[C@@H]2O[C@H](C)[C@@H](O)[C@H](N)[C@@H]2O)C[C@@H]2O[C@](O)(C[C@@H](O)C[C@@H](O)[C@H](O)CC[C@@H](O)C[C@@H](O)CC(=O)O[C@H]1C)C[C@H](O)[C@H]2C(=O)O` (stereo in doubt), the “activity change, negative = inhibition” value is -12.4%.

For the compound `Cc1ncc([N+](=O)[O-])n1CC(O)CN1CCOCC1` (configuration not stated), the “activity change, negative = inhibition” value was -8.63%.

On to `Cc1cc(O)cc(Oc2cc(C)c(C(=O)O)c(O)c2)c1`, for which the “activity change, negative = inhibition” value was -13.9%.

With `COc1ccc([C@H]2Cc3cccc(O)c3C(=O)O2)cc1`, the “activity change, negative = inhibition” value was 3.35%.

`CC(=O)c1c(C)cc(O[C@@H]2O[C@H](CO)[C@@H](O)[C@H](O)[C@H]2O)cc1O`: the “activity change, negative = inhibition” value is 0.784% [at 27.8 µM].

Regarding `CC(C)(C)c1cc(CN2CCN(CC(O)c3ccc(Cl)cc3)CC2)cc(C(C)(C)C)c1O` (configuration not stated), the “activity change, negative = inhibition” value is -6.8%.

Take `CC[N+](C)(C)Cc1ccccc1Br`: the “activity change, negative = inhibition” value is -12.3%.

Take `O=C1C[C@@H](c2ccc(O)cc2)Oc2cc(O)ccc21`: the “activity change, negative = inhibition” value is -6.63%.

Turning to `COC(=O)CCC(=O)CN`, the outcome was inactive.

As to `CC1(C)S[C@@H]2[C@H](NC(=O)C(C(=O)O)c3ccsc3)C(=O)N2[C@H]1C(=O)O` (some centres not stated), the outcome was inactive.

With `CC1=C2C(=O)C=C(CO)[C@@H]2[C@H]2OC(=O)[C@H](C)[C@@H]2[C@@H](O)C1`, the “activity change, negative = inhibition” value was 2.52%.

`C=C1CC[C@@H]2[C@](C)(CO)[C@H](O)CC[C@@]2(C)[C@@H]1C/C=C1/C(=O)OC[C@H]1O`: the “activity change, negative = inhibition” value is -18.8%.

Regarding `C=C1CCC2C(OC(=O)C2(O)COC(C)=O)C2C(=C)C(O)CC12` (configuration not stated), the “activity change, negative = inhibition” value is 1.67% [at 27.8 µM].

On to `O=C(O)c1cc(O)c2c(c1)[O][Bi][O]2`, for which the outcome was “inactive [at 0.409 µM]”.

On to `C1CCN2CC3C[C@@H](CN4CCCC[C@@H]34)[C@H]2C1`, for which the “activity change, negative = inhibition” value was 1.32%.

Turning to `Cc1cc(/C=C/c2ccc3cc(N(C)C)ccc3[n+]2C)c(C)n1-c1ccccc1`, the Potency is 14.1 µM (active).

As to `CC1(C)O[C@@H]2C[C@H]3[C@@H]4CCC5=CC(=O)C=C[C@]5(C)[C@H]4[C@@H](O)C[C@]3(C)[C@]2(C(=O)CO)O1`, the “activity change, negative = inhibition” value was -8.17%.
